# Assay results: PubChem BioAssay AID720541 (National Center for Advancing Translational Sciences (NCATS), 2013)
# The whole screen tested about 1,300 compounds, of which about 420 (32%) were called active. Roughly 32% stayed inconclusive and do not appear here. The list shows a part of the results. A number with no mark means an inactive call. Calls follow the shape of the dose curve; as a rule, active = well fitted inhibition curve with a large enough effect; inconclusive = small, poorly fitted or top-dose-only effect; inactive = no such curve, though single readings can be large or run the other way.
# Biological target: C-terminal-binding protein 1 (Homo sapiens) (UniProt Q13363)
# Test: qHTS for Inhibitors of the Phosphatase Activity of Eya2: Carboxyl-terminal binding protein (CtBP) Counterscreen for Cherry-picked Compounds; also: nearly all actives have a fitted effect of over 65% in size
# Conditions: purified protein-protein binding, AlphaScreen, 3 h; series mostly up to 46.1 µM; activity change, negative = inhibition: at the top concentration
# In short: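 AlphaScreen using 25 nM GST-E1A with 25 nM CtBP-6xHIS; compounds at 2.5 nM–46 uM final, 2 h at room temperature, then donor/acceptor beads (20 ug/mL) for 1 h in the dark. Signal normalized to E1A peptide inhibitor (maximum inhibition) and DMSO.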
# % is scaled to controls: 0 for no effect and ±100 for the full control effect; potency is read from the fitted curve at half-maximal effect.
Structure (SMILES),"activity change, negative = inhibition [%]",Potency
Cc1ccc(NC(=S)N2CCc3[nH]c4ccccc4c3C2)cc1,1.7,–
CC1=CC(=O)Nc2ncccc2O1,–,15.1 µM (active)
CC(=O)Oc1ccc(N2C(=O)c3cccc4c([N+](=O)[O-])ccc(c34)C2=O)cc1,-18.6,–
CCC(=O)Nc1nc2c(OC)ccc(OC)c2s1,-9.07,–
Cc1cc(C)cc(COc2ccc3c(C)c(CC(=O)O)c(=O)oc3c2C)c1,-27.5,–
COc1cc(NC(=O)c2ccc(S(=O)(=O)N(C)c3ccccc3)cc2)cc(OC)c1,-17,–
O=C(CCn1c(=O)oc2ccccc21)NCc1ccc2c(c1)OCO2,6.99,–
Cc1cc(NC(=O)CSc2nnc(Nc3ccccc3F)s2)no1,3.43,–
Cc1ccc(NC(=O)c2[nH]cnc2C(=O)NN)cc1,–,15.1 µM (active)
Cc1ccc(/C=C/C(=O)Nc2ccc(N(C)C)cc2)o1,–,15.1 µM (active)
Cc1cc(Nc2ccc([N+](=O)[O-])cc2)c2ccccc2n1,-2.71,–
Cc1cc2nc(/N=C(\N)NC(=O)N3c4ccccc4Sc4ccccc43)nc(C)c2cc1C,-24.2,–
Cc1sc2nc3ccc(N4CCCCC4)nn3c(=O)c2c1C,–,13.5 µM (active)
COc1ccc(C2CC(c3ccccc3OC(=O)/C=C/c3ccccc3)=NN2C(C)=O)cc1 (configuration not stated),–,1.69 µM (active)
Cc1ccc(-c2csc(N3CCN(CCCn4c(C(F)(F)F)nc5ccccc54)CC3)n2)cc1,-13.7,–
O=C(CCS(=O)(=O)c1ccc(Br)cc1)N1CCCCCC1,6.61,–
CCNc1ccc2noc3c2c1C(=O)c1ccccc1-3,–,7.57 µM (active)
O=C(NNC(=O)c1cc2cc(Br)ccc2oc1=O)c1ccc(O)cc1,24.4,–
COc1ccc(C(NC(C)=O)c2cc(Cl)c3cccnc3c2O)cc1OC (configuration not stated),–,1.69 µM (active)
CN1CCN(C(c2ccccn2)c2cc(Cl)c3cccnc3c2O)CC1 (configuration not stated),–,1.51 µM (active)
Cc1cc(C)n2nc(SCCOc3ccccc3F)nc2n1,–,12 µM (active)
CCn1nc(C(=O)Nc2nc(-c3ccccn3)cs2)c2ccccc2c1=O,–,3.79 µM (active)
CC(=O)c1ccc(OC(=O)/C=C/c2ccccc2)cc1,–,0.536 µM (active)
COc1cc(/C=C2/C=Cc3ccccc32)ccc1N(C)C,–,8.49 µM (active)
Cc1c(C(=O)O)cccc1-c1ccc(/C=C2\SC(=O)NC2=O)o1,-8.25,–

Structure (SMILES),"activity change, negative = inhibition [%]",Potency
O=C(/C=C\c1ccccc1)Oc1cccc2cccnc12,–,3.38 µM (active)
O=C(NN1C(=O)/C(=C\c2ccc(O)c([N+](=O)[O-])c2)SC1=S)c1ccccc1Cl,–,12 µM (active)
CCN(CC)c1ccc(N=Cc2cc(Br)ccc2O)cc1,5.98,–
Cc1c(CCC(=O)NCCCCCC(=O)O)c(=O)oc2cc3occ(-c4ccccc4)c3cc12,–,8.49 µM (active)
COc1cc(N(C)C)ccc1/C=C1\C=Cc2ccccc21,–,8.49 µM (active)
COc1ccc(NC(=O)/C(C#N)=C/c2ccc(-c3ccc(Cl)c(C(=O)O)c3)o2)cc1,–,19 µM (active)
Cc1oc2c(Cl)c(Cl)c(O)c(CN(C)C)c2c1C(=O)c1ccc(Cl)cc1,–,15.1 µM (active)
Cc1cc(C)nc(-n2nc(C)cc2NC(=O)c2cc3ccccc3oc2=O)n1,–,4.78 µM (active)
CCOC(=O)c1sc(NC(=O)CSc2nc(O)c(Cc3ccccc3)c(=O)[nH]2)nc1C,–,16.9 µM (active)
Oc1c(C(c2ccc(Cl)cc2)N2CCCC2)cc(Cl)c2cccnc12 (configuration not stated),–,4.78 µM (active)
Cc1cc(=O)n2nc(N3CCCC(C(=O)Nc4ccc(C)c(C)c4)C3)sc2n1 (configuration not stated),-39.8,–
CSc1cccc(NC(=O)CCCOc2cc(=O)n(C)c3ccccc23)c1,3.84,–
CCOc1ccc2[nH]cc(-c3csc(N)n3)c2c1,–,12 µM (active)
Brc1ccc(CSc2ccc3nnc(-c4cccnc4)n3n2)cc1,-31.1,–
COc1cc2c(cc1OC)C(c1ccc([N+](=O)[O-])cc1)NCC2 (configuration not stated),-2.74,–
CN(C)c1ccc(/C=C2\C(Cl)=Cc3ccccc32)cc1,–,6.75 µM (active)
Cc1nc([N+](=O)[O-])cn1CC(O)c1ccc2c(c1)OCO2 (configuration not stated),-1.54,–
COc1ccc(N2CCN(Cc3ccc(Br)s3)CC2)cc1,–,15.1 µM (active)
Cc1cc(C(=O)COC(=O)c2cccnc2Cl)c(C)n1-c1c(C)n(C)n(-c2ccccc2)c1=O,-0.409,–
CN(C)S(=O)(=O)n1cnc2ccccc21,2.9,–
CC(Oc1ccc(F)cc1)C(=O)Nc1cc(S(=O)(=O)N2CCCCC2)ccc1N1CCN(C)CC1 (configuration not stated),-22.7,–
CN1/C(=C\C=C2/SC(=S)NC2=O)C(C)(C)c2ccccc21,–,12 µM (active)
O=C(O)c1ccccc1NC(c1ccccc1)c1ccc2cccnc2c1O (configuration not stated),–,1.9 µM (active)
O=S(=O)(c1ccc(Cl)s1)N1CCc2ccccc2C1,65.2,–
CCOC(=O)C1=C(COC(=O)CCOc2ccccc2)NC(=O)NC1C (configuration not stated),4.16,–

Structure (SMILES),"activity change, negative = inhibition [%]",Potency
O=C1c2ccccc2C(=O)N1CCCc1cn(C[C@H]2CC[C@@H]([C@@H]3CC[C@H](Cn4cc(CCCN5C(=O)c6ccccc6C5=O)nn4)O3)O2)nn1,7.27,–
O=C(O)C1=NN(c2cc(Cl)c(S(=O)(=O)O)cc2Cl)C(=O)C1,-1.01,–
Cc1cc(C)c(NC(=O)CSc2ccc(-c3ccccn3)nn2)c(C)c1,–,3.38 µM (active)
COc1ccc(-c2nc(N)ncc2-c2csc(C)n2)c(O)c1,-15.6,–
CCCCC(Sc1ccc2nnc(-c3ccccn3)n2n1)C(=O)O (configuration not stated),–,13.5 µM (active)
CCOC(=O)N1CCN(S(=O)(=O)c2ccc(C(=O)NNc3nc4ccc(Cl)cc4s3)cc2)CC1,-11.8,–
COc1ccc(S(=O)(=O)N2CCC3CC2c2cc(N4CCOCC4)ccc23)cc1 (configuration not stated),53.4,–
CCOc1ccc(NC(=O)c2sccc2-n2cccc2)cc1,-14.2,–
CCCC(=O)NC(c1ccc(OC)c(OC)c1)c1cc(Cl)c2cccnc2c1O (configuration not stated),–,1.69 µM (active)
COc1cc(C)c(/C=C/C(C)=C/C=C/C(C)=C/C(=O)O)c(C)c1C,-7.68,–
CC1C(c2ccccc2)=Nn2c(=O)n(-c3ccccc3)c(=O)n21 (configuration not stated),-4.88,–
Cc1ccc(-c2csc(NC(=O)c3ccccc3F)c2C(=O)O)cc1,–,9.53 µM (active)
Cc1ccc2cc(NC(=O)CC(CC(=O)O)c3ccccc3)ccc2n1 (configuration not stated),–,15.1 µM (active)
Cc1ccc(CNC(=O)c2ccc(-n3cccc3)cc2)cc1,2.52,–
CC(C)CCNC(=O)c1onc(CSc2ccncc2)c1C(=O)NCCC(C)C,10.2,–
CN(C)c1ccc(-c2ccnc3c2CC(C)(C(=O)Nc2ccc(Cl)c(C(F)(F)F)c2)O3)cc1 (configuration not stated),-29.7,–
COc1cc2c(cc1OC)-c1cc(Nc3ccc(C)cc3)nc(=O)n1CC2,–,4.26 µM (active)
O=C(Nc1ncc(Cc2ccccc2Cl)s1)c1ccc(-c2cccc([N+](=O)[O-])c2)o1,-12.9,–
CC(NC(=O)c1cc2c(s1)CS(=O)(=O)C2)c1ccccc1 (configuration not stated),1.67,–
CC1CCN(C2=C(NS(=O)(=O)c3ccc(Br)cc3)C(=O)c3ccccc3C2=O)CC1,–,5.36 µM (active)
CCN(CC)c1ccc(/C=C2\CCC(/C=C(\C#N)C(=O)Nc3ccccc3F)=C2N2CCOCC2)cc1,–,23.9 µM (active)
CC1CCCN(c2ccc3nc4ccccc4c(=O)n3n2)C1 (configuration not stated),–,7.57 µM (active)
Cn1c(=O)c2[nH]c(COc3ccccc3)nc2n(C)c1=O,-15.6,–
O=C(COc1ccccc1)Nc1nnc(-c2ccco2)o1,–,16.9 µM (active)
COc1ccccc1/C=C/C(=O)Oc1cccc2cccnc12,–,3.38 µM (active)

Structure (SMILES),"activity change, negative = inhibition [%]",Potency
CCCCOC(=O)CCCc1ccc([N+](=O)[O-])cc1[N+](=O)[O-],-29.8,–
O=C1C(NS(=O)(=O)c2cccs2)=C(N2CCN(Cc3ccccc3)CC2)C(=O)c2ccccc21,–,10.7 µM (active)
CNc1c(Br)cc(C(O)C2=CCc3ccccc32)cc1Br (configuration not stated),-6.01,–
O=C(Cn1c(S(=O)(=O)Cc2ccccc2)nc2ccccc21)N1CCCCC1,1.42,–
COc1ccc(-c2csc(Nc3ccc(S(N)(=O)=O)cc3)n2)cc1OC,–,15.1 µM (active)
NC(=O)[C@@H]1CC2(CC(c3cccc(NC(=O)COc4ccc(Cl)cc4)c3)=NO2)CN1C(=O)COc1ccc(Cl)cc1 (some centres not stated),-2.46,–
O=C(NCc1ccccc1)c1ccc2nc(-c3ccco3)c(-c3ccco3)nc2c1,–,16.9 µM (active)
S=c1[nH]nc(-c2ccccn2)n1/N=C/c1ccc(Br)s1,–,12 µM (active)
CCOC(=O)CNC(=O)C1CCCN(c2ncccn2)C1 (configuration not stated),12.5,–
CNc1nc(-c2ccc3c(c2)CCN3C(=O)c2cccc(F)c2)cs1,-25.3,–
OC(COc1ccc2cc(Br)ccc2c1)Cn1ccnc1 (configuration not stated),-3.87,–
COc1ccc(C(CCNCc2ccc(N(C)C)cc2)C(C)C)cc1 (configuration not stated),–,12 µM (active)
COc1cc(C(C(=O)NC2CCCCC2)N(C(=O)Cc2c[nH]c3ccccc23)c2ccc(C)cc2)cc(OC)c1OC (configuration not stated),-17,–
Cc1cc(NC(=O)c2cccc(N3C(=O)CCC3=O)c2)no1,5.6,–
Nc1nc2c(c(=O)[nH]1)C(c1cccc3ccccc13)C1=C(N2)c2ccccc2C1=O (configuration not stated),–,4.26 µM (active)
CN(C)c1ccc2c(c1)C(=NO)c1ccccc1-2,–,16.9 µM (active)
O=C(O)C1=C[C@@H](c2csc3ccccc23)C[C@@H](OCc2ccc(CO)cc2)O1,1.42,–
CCN(CC)CCNC(=O)c1ccc(N)cc1,3.53,–
Cc1nn(-c2ccccc2)c2c1C(c1cccnc1)N1C=C(S(=O)(=O)N3CCCCC3)C=CC1=N2 (configuration not stated),-21.1,–
c1ccc(CSc2ccc3nnc(-c4ccccn4)n3n2)cc1,–,13.5 µM (active)
C=C(C)COc1ccc(-c2nc(N)nc(C)c2-c2ccc(OC)cc2)c(O)c1,–,6.01 µM (active)
CCOc1cc(/C=C2/NC(=O)NC2=O)cc(Br)c1OCc1ccc(C(=O)O)cc1,-28.6,–
